Screening results deposited in PubChem by National Center for Advancing Translational Sciences (NCATS).
G9a block: inhibitors of human histone lysine methyltransferase G9a; Q96KQ7; G9a H3K9 monomethylation, AlphaScreen, 2 h; Potency, µM (series often up to 102 µM), for inactives: at the top dose activity, negative = inhibition, hits mostly inhibitors; actives 8.8% (n = 350,000); note: % is set by controls: 0 for no effect and ±100 for the full control effect; nearly all actives have a fitted effect of over 75% in size
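Signal arises when biotinylated H3K9 peptide, once monomethylated, bridges streptavidin donor and antibody-captured acceptor beads. Enzyme at 20 nM was preincubated 15 min with test compounds; peptide 500 nM and SAM 20 uM then reacted for 2 h.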
Sfp inh: inhibitors of Bacillus subtilis Sfp phosphopantetheinyl transferase; Biochemical Sfp PPTase activity, qHTS; Potency, µM, without a hit: largest response in the series, negative = inhibition, usual class: inhibitors; AID 1490; actives 3.5% (n = 310,000); Q9F4F7;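 note: the enzyme is Sfp with the accession as filed and its product quenches rhodamine fluorescence; 0% = enzyme reaction without inhibitor and -100% = no enzyme wells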
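Compounds were incubated with enzyme (final 15 nM) for 15 min at room temperature before substrate addition started the reaction. Fluorescence at 525 nm excitation, 598 nm emission was recorded immediately and after 30 minutes.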
L3MBTL1 inh: inhibitors of human L3MBTL1 | AID 485360 | Q9Y468 | AlphaScreen L3MBTL1–H3K9me1 peptide binding | Potency, µM (doses to about 57.1 µM), for inactives: top-dose activity, negative = inhibition, usual class: inhibitors | actives 0.66% (n = 230,000); note: % is set by controls: 0 for no effect and ±100 for the full control effect; nearly all actives have a fitted effect of over 60% in size
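AlphaScreen proximity signal between nickel-chelate acceptor and streptavidin donor beads (final 10 ug/mL) reports binding of 50 nM L3MBTL1 to 75 nM biotin-H3 K9me1 peptide; complex incubated with compounds 30 min at room temperature; cefsulodin titration as control.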
BAZ2B inh: blocks human BAZ2B; AID 504333; AlphaScreen BAZ2B-H3K14Ac peptide displacement; Potency, µM (highest dose often 114 µM), without a hit: at the top dose activity change, negative = inhibition, actives largely listed as inhibitors; Q9UIF8; actives 4.4% (n = 360,000); note: % is set by controls: 0 for no effect and ±100 for the full control effect; nearly all actives have a fitted effect of over 60% in size
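AlphaScreen displacement of biotin-H3(5-23)K14Ac peptide (50 nM final) from BAZ2B (50 nM final) in PBS pH 7.4, 0.01% Tween-20; complex preformed 30 min RT, then compounds (top 110 uM) 30 min RT, beads 20 min dark.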
HP1b chromo inh: inhibitors of HP1-beta chromodomain binding to methylated histone tails. P83916. AlphaScreen HP1-beta / biotin-H3K9me3 peptide binding. Potency, µM (series often up to 114 µM), for the others: top-dose activity change, negative = inhibition, usual class: inhibitors. actives 0.56% (n = 390,000). AID 540317; note: nearly all actives have a fitted effect of over 70% in size
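Compound inhibition of the preformed complex between 50 nM HP1-beta and 50 nM biotinylated H3K9me3 peptide was read by AlphaScreen. Buffer was PBS pH 7.4 with 0.01% Tween-20. Incubations ran 30 min at room temperature, with 10 ug/mL donor/acceptor beads.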
JMJD2A Tudor: JMJD2A Tudor domain (human) inhibition; O75164; AlphaScreen JMJD2A-Tudor / H3K4me3 peptide binding; Potency, µM (series often up to 114 µM), for inactives: at the top dose activity change, negative = inhibition, most hits filed as inhibitors; actives 4.4% (n = 390,000); note: % is set by controls: 0 for no effect and ±100 for the full control effect; nearly all actives have a fitted effect of over 50% in size
Starred values were filed as active, the others as inactive; [ ] = another dose, or the depositor's remark. Sampled rows, rich in hits. Any-hit rate of the full collection: about 12%. Calls come from the whole dose curve; as a rule, active = well fitted curve in the direction sought with a large enough effect; inconclusive = small, poorly fitted or top-dose-only effect, or another doubt; inactive = no such curve, though single readings can be large; an effect the other way counts as inactive or inconclusive. Potency is the fitted concentration of half-maximal effect.

What do the screens show for `CCC/C=C(\CCC)C(NC(=O)C(C)(C)C)c1ccc(C(=O)OC)cc1` (stereo unspecified)?
Sfp inh: 17%

How did O=[N+]([O-])c1ccc(Cl)c2cccnc12 do in these assays?
G9a block: 11%; Sfp inh: -4%; L3MBTL1 inh: 6%; BAZ2B inh: -3%; HP1b chromo inh: 14%; JMJD2A Tudor: -16%

How did Nc1ncnc2c1nc(Br)n2C1OC(CO)C(O)C1O (stereo unspecified) do in these assays?
Sfp inh: -2%

What do the screens show for `COc1ccc(CN(Cc2ccccc2)C(=O)c2ccco2)cc1COc1ccc(NC(C)=O)cc1`?
HP1b chromo inh: 0%; JMJD2A Tudor: inconclusive

Results for N#C/C(=C(/O)CCCl)c1ccccn1 ?
G9a block: 32µM*; Sfp inh: -20%; L3MBTL1 inh: -1%; BAZ2B inh: inconclusive; HP1b chromo inh: 31%; JMJD2A Tudor: inconclusive

How did COc1cc(C(=O)N2CCC(N3CCCCCC3)CC2)cc(OC)c1OC do in these assays?
HP1b chromo inh: inconclusive; JMJD2A Tudor: 7.1µM*

How did COc1ccc(N2CCN(C(=O)CSc3nc4c(c(=O)n(C)c(=O)n4C)n3C(C)C)CC2)cc1 do in these assays?
G9a block: 50µM*; Sfp inh: 11%; L3MBTL1 inh: 5%; BAZ2B inh: -9%; HP1b chromo inh: 3%; JMJD2A Tudor: -22%

How did O=C(CNC(=O)c1ccc2c(c1)OCO2)Nc1ncccc1O do in these assays?
G9a block: inconclusive; L3MBTL1 inh: -7%; BAZ2B inh: inconclusive; HP1b chromo inh: 5%; JMJD2A Tudor: 56µM*

Results for CCOC(=O)N/N=C\C=C\c1ccco1 ?
G9a block: inconclusive; Sfp inh: 45µM*; L3MBTL1 inh: -16%; BAZ2B inh: -23%; HP1b chromo inh: 29%; JMJD2A Tudor: -16%

Results for COc1cc(OC)c(C2CC(=O)N3CN(c4ccccc4)CSC3=C2C#N)cc1OC (stereo unspecified) ?
G9a block: 3.2µM*; Sfp inh: 3.2µM*; L3MBTL1 inh: -7%; BAZ2B inh: 25µM*; HP1b chromo inh: inconclusive; JMJD2A Tudor: 5.6µM*

Results for O=C(O)CN1C(=O)/C(=C\c2cn(-c3ccccc3)nc2-c2ccccc2)SC1=S ?
G9a block: 11µM*; Sfp inh: inconclusive; BAZ2B inh: inconclusive; HP1b chromo inh: -21%[57 µM]; JMJD2A Tudor: 50µM*

How did NS(=O)(=O)c1ccc(NC(=O)CSc2cn[nH]n2)cc1 do in these assays?
G9a block: 45µM*; Sfp inh: 12%; BAZ2B inh: -3%; HP1b chromo inh: 48%; JMJD2A Tudor: -6%

What do the screens show for `COc1ccc(CN2CCCC(C(=O)N3CCCC3)C2)c(OC)c1` (stereo unspecified)?
G9a block: -2%; Sfp inh: -19%; BAZ2B inh: 50µM*; HP1b chromo inh: 50µM*; JMJD2A Tudor: 0.89µM*

Results for CCc1ccc2c(c1)[C@]1(C(=O)N2)[C@@H]2C(=O)N(Cc3ccccc3)C(=O)[C@@H]2[C@@H]2CCCN21 ?
G9a block: 71µM*; Sfp inh: -7%; L3MBTL1 inh: -12%; BAZ2B inh: 2%; HP1b chromo inh: 6%; JMJD2A Tudor: -32%

How did CCN1CCC(N(Cc2ccc3c(c2)OCO3)C(=O)Nc2cc(Cl)ccc2C(=O)OC)CC1 do in these assays?
G9a block: 0%[59 µM]; BAZ2B inh: -26%; HP1b chromo inh: -2%; JMJD2A Tudor: -27%

How did CCn1c(SCc2ccccc2)nc2c1c(=O)[nH]c(=O)n2C do in these assays?
G9a block: 45µM*; Sfp inh: -6%; L3MBTL1 inh: 1%; BAZ2B inh: 10%; HP1b chromo inh: 9%; JMJD2A Tudor: 10%

Results for COc1ccc(CCNC(=O)C(CC(C)C)N2Cc3ccccc3C2=O)c(OC)c1OC (stereo unspecified) ?
G9a block: -4%[59 µM]; BAZ2B inh: 1%; HP1b chromo inh: 28%; JMJD2A Tudor: 7%
